Reference: PubChem BioAssay (EPA / NIEHS)
Records with an inconclusive call do not appear. Active and inactive are the calls of the source. Rule for the calls, unless noted: active = hit-call score of the fitted dose curve at least 0.9, where 1 is the maximum; inactive = score below 0.9.

What was measured:
[1] = target: Nuclear respiratory factor 1 (Homo sapiens) (UniProt Q16656); assay: ATG_NRF1_CIS: Attagene CIS-FACTORIAL HepG2 Assay for human Nuclear Respiratory Factor 1 (NRF1) Orphan Gene (AID 2282987); conditions: HepG2 NRF1 cis-element reporter, Attagene multiplex; actives raise or lower the signal
Summary of the method: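 Human hepatoma HepG2 cells carrying transfected promoter-regulated reporter units were incubated with test chemicals for 24 h. Reporter transcripts were measured by RT-PCR plus capillary electrophoresis, and endpoints derived by bidirectional fitting with DMSO as baseline.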

[2] = ATG_NFI_CIS: Attagene CIS-FACTORIAL HepG2 Assay for human Nuclear Factor I (NFI) (AID 2282989); conditions: HepG2 cis-regulatory reporter, NFI response element transcription; actives raise or lower the signal
Summary of the method: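 Cells: human liver HepG2, transiently transfected with promoter-regulated reporter transcription units. Exposure 24 h. Detection: fluorescent RT-PCR products separated by capillary electrophoresis, normalised to DMSO negative control.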

[3] = target: Myc proto-oncogene protein (Homo sapiens) (UniProt P01106); assay: ATG_Myc_CIS: Attagene CIS-FACTORIAL HepG2 Assay for human Myelocytomatosis (Myc) Proto-Oncogene Transcription Factor (AID 2282990); conditions: HepG2, Attagene cis-reporter transcription factor activity; actives raise or lower the signal
Summary of the method: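 After 24 h chemical treatment of HepG2 cells carrying multiplexed cis-regulated reporter constructs, reporter transcripts quantified by RT-PCR and capillary electrophoresis of fluorescent fragments. Gain or loss fitted against DMSO baseline.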

[4] = ATG_NF_kB_CIS: Attagene CIS-FACTORIAL HepG2 Assay for human Nuclear Factor Kappa B (NF-kB) (AID 2282991); conditions: HepG2 Attagene cis-factorial NF-kB reporter mRNA; actives raise or lower the signal
Summary of the method: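 Multiplexed cis-reporter assay in transiently transfected HepG2. 24 h treatment; RNA isolated, RT-PCR, labelled fragments resolved by CE. DMSO baseline.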

[5] = ATG_NRF2_ARE_CIS: Attagene CIS-FACTORIAL HepG2 Assay for human Nuclear Factor Erythroid 2 Related Factor 2 (NFR2) response to Antioxidant Response Elements (ARE) (AID 2282992); conditions: HepG2 Attagene ARE/NRF2 reporter, transcription factor activity; actives raise or lower the signal;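 for AC50: reporter mRNA level measured by RT-PCR and capillary electrophoresis fluorescence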
Summary of the method: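 Readout: reporter mRNA quantified by RT-PCR plus FAM-labelled primer extension, HpaI digestion and capillary electrophoresis, 24 h after dosing transfected HepG2 cells. Gain or loss of signal is fitted bidirectionally against DMSO baseline.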

[6] = ATG_Oct_MLP_CIS: Attagene CIS-FACTORIAL HepG2 Assay for human Octamer-Binding Transcription Factor (Oct) (AID 2282993); conditions: HepG2 Attagene cis-factorial Oct reporter, mRNA; actives raise or lower the signal
Summary of the method: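 HepG2, transient MRTU transfection, cis promoter elements; 24 h dosing; RT-PCR/CE fluorescence read-out of reporter mRNA; fit both directions vs DMSO.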

[7] = target: Cellular tumor antigen p53 (Homo sapiens) (UniProt P04637); assay: ATG_p53_CIS: Attagene CIS-FACTORIAL HepG2 Assay for human p53 Transcription Factor (AID 2282994); conditions: HepG2 p53 cis-element reporter, Attagene mRNA; actives raise or lower the signal
Summary of the method: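 Read-out: reporter mRNA by RT-PCR plus capillary electrophoresis with fluorescence detection. Human HepG2 liver cells carried transfected multi-reporter cis-element constructs, dosed 24 h. Gain or loss of signal fitted bidirectionally against DMSO control.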

[8] = target: human Peroxisome Proliferator-activated Receptor alpha (PPARa), PPARA (gene 5465) (UniProt Q07869); assay: ATG_PPARa_TRANS: Attagene TRANS-FACTORIAL HepG2 Assay for human Peroxisome Proliferator-activated Receptor alpha (PPARa) (AID 2283001; active = hit-call score of the fitted dose curve at least 0.9, where 1 is the maximum)
Summary of the method: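 Transfected HepG2 cells treated with test chemical for 24 h. RNA isolated, reverse-transcribed with oligo(dT), PCR-amplified, FAM-labelled and HpaI-digested. Fragments sized by capillary electrophoresis; gain-of-signal fit relative to DMSO.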

[9] = target: human Peroxisome Proliferator-activated Receptor delta (PPARd), PPARD (gene 5467) (UniProt Q03181); assay: ATG_PPARd_TRANS: Attagene TRANS-FACTORIAL HepG2 Assay for human Peroxisome Proliferator-activated Receptor delta (PPARd) (AID 2283002; active = hit-call score of the fitted dose curve at least 0.9, where 1 is the maximum)
Summary of the method: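 Read-out is induced reporter mRNA, quantified by RT-PCR with fluorescent labelling and capillary electrophoresis after 24 h dosing. Cells are HepG2 transiently carrying multiple GAL4-UAS reporter units driven by exogenous NR-GAL4 chimeras; DMSO serves as baseline.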

[10] = target: Peroxisome proliferator-activated receptor gamma (Homo sapiens) (UniProt P37231); assay: ATG_PPARg_TRANS: Attagene TRANS-FACTORIAL HepG2 Assay for human Peroxisome Proliferator-activated Receptor-gamma (PPARg) (AID 2283007; active = hit-call score of the fitted dose curve at least 0.9, where 1 is the maximum)
Summary of the method: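 Human hepatoma HepG2, transient MRTU transfection, 24 h treatment. mRNA reporter signal by RT-PCR plus capillary electrophoresis, fluorescence detection; fitted for increase over DMSO negative control.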

[11] = target: Nuclear receptor subfamily 1 group I member 2 (Homo sapiens) (UniProt O75469); assay: ATG_PXR_TRANS: Attagene TRANS-FACTORIAL HepG2 Assay for human Pregnane X Receptor (PXR) (AID 2283008; active = hit-call score of the fitted dose curve at least 0.9, where 1 is the maximum)
Summary of the method: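 Trans-factorial format: exogenous NR-Gal4 fusion activity, not endogenous factor, in transfected human HepG2 liver cells. After 24 h dosing, RNA isolated, reverse-transcribed, amplified and resolved by capillary electrophoresis; induction scored versus DMSO.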

[12] = target: human Retinoic Acid Receptor gamma (RARg), RARG (gene 5916) (UniProt P13631); assay: ATG_RARg_TRANS: Attagene TRANS-FACTORIAL HepG2 Assay for human Retinoic Acid Receptor gamma (RARg) (AID 2283009; active = hit-call score of the fitted dose curve at least 0.9, where 1 is the maximum)
Summary of the method: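 Readout: reporter transcript levels via RT-PCR, 6-FAM primer-extension labelling, HpaI digestion and capillary electrophoresis. Cells: HepG2 carrying transfected RARg-GAL4 chimera plus UAS reporter set. Dosing 24 h; DMSO negative control.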

[13] = target: human RAR-related Orphan Receptor beta (RORb), RORB (gene 6096) (UniProt Q92753); assay: ATG_RORb_TRANS: Attagene TRANS-FACTORIAL HepG2 Assay for human RAR-related Orphan Receptor beta (RORb) (AID 2283010; active = hit-call score of the fitted dose curve at least 0.9, where 1 is the maximum)
Summary of the method: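 HepG2, transient MRTU transfection (GAL4-UAS reporters, exogenous NR-Gal4 chimeras); 24 h compound exposure; total RNA → RT-PCR → 6-FAM primer extension → HpaI digest → CE fluorescence. Positive direction vs DMSO baseline.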

[14] = BSK_3C_TissueFactor: BioMAP Diversity Plus: 3C Assay for Tissue Factor Biomarker Activity (AID 2282997); conditions: BioMAP 3C HUVEC, tissue factor biomarker readout; actives raise or lower the signal
Summary of the method: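 After a 24 h chemical exposure of primary human umbilical vein endothelial cells, Tissue Factor levels were quantified by ELISA.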

[15] = BSK_3C_uPAR: BioMAP Diversity Plus: 3C Assay for Urokinase-type plasminogen activator receptor (uPAR) Biomarker Activity (AID 2282998); conditions: BioMAP 3C HUVEC, uPAR biomarker ELISA; actives raise or lower the signal
Summary of the method: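 A multiplexed primary-cell system built on human umbilical vein endothelium was used, with chemical present for 24 h before reading. Cell-surface uPAR was detected by ELISA; signal change in either direction counted against DMSO.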

[16] = BSK_3C_VCAM1: BioMAP Diversity Plus: 3C Assay for Vascular cell adhesion molecule 1 (VCAM1) Biomarker Activity (AID 2282999); conditions: BioMAP 3C HUVEC, VCAM1 ELISA, cytokine-stimulated; actives raise or lower the signal
Summary of the method: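 Activity fitted in both directions relative to DMSO, with ELISA measurement of the surface marker on primary HUVEC (3C) at 24 h post-treatment; parallel SRB staining (0.1% SRB, TCA-fixed, 560 nm) flagged overt cytotoxicity.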

[17] = BSK_4H_Eotaxin3: BioMAP Diversity Plus: 4H Assay for Eotaxin 3 Biomarker Activity (AID 2283000); conditions: primary human endothelial cells (HUVEC); actives raise or lower the signal;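 note: CCL26 protein level quantified by ELISA in parallel with SRB cytotoxicity check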
Summary of the method: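 Chemicals were added to human umbilical vein endothelium cultures, and Eotaxin-3 was quantified by ELISA at 24 h. Values were derived by bidirectional fitting with DMSO serving as negative control and activity baseline.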

[18] = read-out: Intercellular Adhesion Molecule 1 (ICAM1), ICAM1 (gene 3383); assay: BSK_3C_ICAM1: BioMAP Diversity Plus: 3C Assay for Intercellular Adhesion Molecule 1 (ICAM1) Biomarker Activity (AID 2283003); conditions: primary human endothelial cells (HUVEC); actives raise or lower the signal
Summary of the method: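 ELISA read-out of ICAM-1; HUVEC (primary human), 3C system, 24 h post-dosing; bidirectional fit vs DMSO baseline.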

[19] = BSK_3C_Proliferation: Cell Proliferation Assessment in the BioMAP Diversity Plus: 3C Assay (AID 2283006); conditions: primary human endothelial cells (HUVEC)
Summary of the method: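 HUVEC, sub-confluent; 48 h chemical exposure; 10% TCA fix, 0.1% SRB stain, A560 total protein. Gain or loss of signal fitted both directions vs DMSO control.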

[20] = target: Retinoic acid receptor alpha (Homo sapiens) (UniProt P10276); assay: ATG_RARa_TRANS: Attagene TRANS-FACTORIAL HepG2 Assay for human Retinoic Acid Receptor alpha (RARa) (AID 2283005; active = hit-call score of the fitted dose curve at least 0.9, where 1 is the maximum)
Summary of the method: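 Reporter transcripts, measured by RT-PCR with fluorescent labeling and capillary electrophoresis after 24 h dosing, reflect activity of an exogenous human RARa–GAL4 fusion in transiently transfected HepG2. Fitted for increase relative to DMSO.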

Chain of Nuclear respiratory factor 1 (Homo sapiens) (Q16656 whole entry, looked up): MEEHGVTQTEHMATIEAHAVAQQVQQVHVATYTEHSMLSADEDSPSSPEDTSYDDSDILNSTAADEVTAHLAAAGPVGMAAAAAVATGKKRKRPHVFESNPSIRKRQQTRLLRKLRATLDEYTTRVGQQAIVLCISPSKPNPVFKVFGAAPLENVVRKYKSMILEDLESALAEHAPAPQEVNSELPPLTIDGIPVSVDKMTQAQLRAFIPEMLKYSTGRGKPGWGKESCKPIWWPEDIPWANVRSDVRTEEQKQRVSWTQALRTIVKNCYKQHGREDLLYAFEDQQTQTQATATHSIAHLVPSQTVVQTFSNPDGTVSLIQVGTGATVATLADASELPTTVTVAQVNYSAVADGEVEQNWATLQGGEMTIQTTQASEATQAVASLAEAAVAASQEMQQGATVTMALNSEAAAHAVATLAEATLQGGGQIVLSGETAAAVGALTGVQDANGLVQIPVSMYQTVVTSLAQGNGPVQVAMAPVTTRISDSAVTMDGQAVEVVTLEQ
Chain of Cellular tumor antigen p53 (Homo sapiens) (P04637 whole entry, looked up): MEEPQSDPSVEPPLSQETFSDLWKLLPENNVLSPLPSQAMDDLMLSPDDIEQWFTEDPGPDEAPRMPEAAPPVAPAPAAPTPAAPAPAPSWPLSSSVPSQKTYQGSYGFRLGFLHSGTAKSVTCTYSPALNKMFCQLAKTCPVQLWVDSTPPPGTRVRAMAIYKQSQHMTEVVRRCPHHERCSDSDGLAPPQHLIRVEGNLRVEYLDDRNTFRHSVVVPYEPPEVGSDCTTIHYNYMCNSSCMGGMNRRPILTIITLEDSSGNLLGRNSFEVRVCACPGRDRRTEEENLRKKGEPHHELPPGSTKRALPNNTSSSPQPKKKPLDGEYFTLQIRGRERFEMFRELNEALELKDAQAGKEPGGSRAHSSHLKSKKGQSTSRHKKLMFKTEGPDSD
Chain of human Peroxisome Proliferator-activated Receptor alpha (PPARa), PPARA (gene 5465) (Q07869 whole entry, looked up, the tested form may be a part): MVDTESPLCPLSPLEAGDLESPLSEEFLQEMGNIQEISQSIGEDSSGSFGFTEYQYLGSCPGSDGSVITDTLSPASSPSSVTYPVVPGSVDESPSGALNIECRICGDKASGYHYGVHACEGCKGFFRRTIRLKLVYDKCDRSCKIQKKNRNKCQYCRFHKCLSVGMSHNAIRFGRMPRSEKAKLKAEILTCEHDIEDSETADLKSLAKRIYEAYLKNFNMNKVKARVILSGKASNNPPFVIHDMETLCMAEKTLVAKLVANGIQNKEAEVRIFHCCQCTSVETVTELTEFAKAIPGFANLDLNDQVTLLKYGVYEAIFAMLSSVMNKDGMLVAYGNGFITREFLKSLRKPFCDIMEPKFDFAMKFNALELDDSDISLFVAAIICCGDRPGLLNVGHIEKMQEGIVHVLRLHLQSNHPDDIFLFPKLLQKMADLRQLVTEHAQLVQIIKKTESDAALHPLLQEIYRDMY
Chain of human Retinoic Acid Receptor gamma (RARg), RARG (gene 5916) (P13631 whole entry, looked up, the tested form may be a part): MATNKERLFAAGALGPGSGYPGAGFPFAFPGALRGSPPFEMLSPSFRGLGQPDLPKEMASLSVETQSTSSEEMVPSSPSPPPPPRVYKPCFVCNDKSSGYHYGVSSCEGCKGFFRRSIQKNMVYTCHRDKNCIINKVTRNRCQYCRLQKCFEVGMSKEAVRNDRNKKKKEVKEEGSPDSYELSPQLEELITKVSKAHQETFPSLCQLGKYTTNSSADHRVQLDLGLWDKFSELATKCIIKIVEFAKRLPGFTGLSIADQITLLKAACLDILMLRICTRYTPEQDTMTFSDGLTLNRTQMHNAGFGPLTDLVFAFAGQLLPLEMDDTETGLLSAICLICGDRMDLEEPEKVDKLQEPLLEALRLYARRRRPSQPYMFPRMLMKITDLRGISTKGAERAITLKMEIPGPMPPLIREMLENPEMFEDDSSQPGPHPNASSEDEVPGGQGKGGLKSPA
Chain of human RAR-related Orphan Receptor beta (RORb), RORB (gene 6096) (Q92753 whole entry, looked up, the tested form may be a part): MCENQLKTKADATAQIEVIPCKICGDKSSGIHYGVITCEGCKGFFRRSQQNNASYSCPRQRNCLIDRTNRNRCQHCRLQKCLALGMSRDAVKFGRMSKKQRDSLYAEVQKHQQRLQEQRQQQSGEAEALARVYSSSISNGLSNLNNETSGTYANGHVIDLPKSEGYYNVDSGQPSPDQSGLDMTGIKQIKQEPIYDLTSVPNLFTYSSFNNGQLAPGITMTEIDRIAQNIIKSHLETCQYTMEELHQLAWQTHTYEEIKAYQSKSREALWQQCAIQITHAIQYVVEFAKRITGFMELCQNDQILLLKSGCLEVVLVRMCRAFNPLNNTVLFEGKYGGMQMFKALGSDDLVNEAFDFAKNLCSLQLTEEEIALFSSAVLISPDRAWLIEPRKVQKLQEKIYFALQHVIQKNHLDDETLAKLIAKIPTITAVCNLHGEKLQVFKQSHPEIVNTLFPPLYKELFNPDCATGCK
Chain of Peroxisome proliferator-activated receptor gamma (Homo sapiens) (P37231 whole entry, looked up): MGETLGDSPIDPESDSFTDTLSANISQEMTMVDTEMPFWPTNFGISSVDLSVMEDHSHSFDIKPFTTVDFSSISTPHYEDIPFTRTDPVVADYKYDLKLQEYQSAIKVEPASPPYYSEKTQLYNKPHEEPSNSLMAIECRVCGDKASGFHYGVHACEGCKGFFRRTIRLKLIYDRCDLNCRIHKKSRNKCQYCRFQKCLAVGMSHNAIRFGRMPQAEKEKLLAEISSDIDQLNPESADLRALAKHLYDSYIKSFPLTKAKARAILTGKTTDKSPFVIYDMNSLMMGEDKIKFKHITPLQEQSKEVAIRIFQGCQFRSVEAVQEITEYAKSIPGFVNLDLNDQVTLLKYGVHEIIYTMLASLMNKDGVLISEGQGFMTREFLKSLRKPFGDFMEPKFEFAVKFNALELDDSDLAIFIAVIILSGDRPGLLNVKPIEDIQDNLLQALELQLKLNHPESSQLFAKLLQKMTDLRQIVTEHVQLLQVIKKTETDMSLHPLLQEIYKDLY
Chain of Nuclear receptor subfamily 1 group I member 2 (Homo sapiens) (O75469 whole entry, looked up, the tested form may be a part): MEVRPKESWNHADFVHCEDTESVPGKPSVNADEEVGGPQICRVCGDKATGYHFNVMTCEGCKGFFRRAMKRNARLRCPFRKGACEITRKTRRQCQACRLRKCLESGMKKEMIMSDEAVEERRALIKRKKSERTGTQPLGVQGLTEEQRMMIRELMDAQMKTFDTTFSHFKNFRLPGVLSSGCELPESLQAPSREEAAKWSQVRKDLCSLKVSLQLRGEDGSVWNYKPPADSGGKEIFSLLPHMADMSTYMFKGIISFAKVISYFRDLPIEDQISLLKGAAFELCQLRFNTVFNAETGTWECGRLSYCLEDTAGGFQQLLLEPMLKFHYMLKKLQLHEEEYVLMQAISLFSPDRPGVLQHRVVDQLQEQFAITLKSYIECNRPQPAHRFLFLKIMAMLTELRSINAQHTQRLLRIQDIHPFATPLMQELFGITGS
Chain of Myc proto-oncogene protein (Homo sapiens) (P01106 whole entry, looked up, the tested form may be a part): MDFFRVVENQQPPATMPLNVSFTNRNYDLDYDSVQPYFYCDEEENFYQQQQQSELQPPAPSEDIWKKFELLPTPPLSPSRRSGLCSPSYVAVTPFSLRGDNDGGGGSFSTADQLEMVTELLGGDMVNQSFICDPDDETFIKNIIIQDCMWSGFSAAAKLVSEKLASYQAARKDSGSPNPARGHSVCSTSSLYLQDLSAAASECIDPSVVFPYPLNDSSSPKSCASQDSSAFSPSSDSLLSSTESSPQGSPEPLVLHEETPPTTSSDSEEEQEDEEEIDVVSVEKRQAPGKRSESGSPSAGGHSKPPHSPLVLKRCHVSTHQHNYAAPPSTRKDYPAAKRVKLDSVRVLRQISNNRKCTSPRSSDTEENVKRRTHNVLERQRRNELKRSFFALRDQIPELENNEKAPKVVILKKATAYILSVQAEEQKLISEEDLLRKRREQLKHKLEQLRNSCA
Chain of human Peroxisome Proliferator-activated Receptor delta (PPARd), PPARD (gene 5467) (Q03181 whole entry, looked up, the tested form may be a part): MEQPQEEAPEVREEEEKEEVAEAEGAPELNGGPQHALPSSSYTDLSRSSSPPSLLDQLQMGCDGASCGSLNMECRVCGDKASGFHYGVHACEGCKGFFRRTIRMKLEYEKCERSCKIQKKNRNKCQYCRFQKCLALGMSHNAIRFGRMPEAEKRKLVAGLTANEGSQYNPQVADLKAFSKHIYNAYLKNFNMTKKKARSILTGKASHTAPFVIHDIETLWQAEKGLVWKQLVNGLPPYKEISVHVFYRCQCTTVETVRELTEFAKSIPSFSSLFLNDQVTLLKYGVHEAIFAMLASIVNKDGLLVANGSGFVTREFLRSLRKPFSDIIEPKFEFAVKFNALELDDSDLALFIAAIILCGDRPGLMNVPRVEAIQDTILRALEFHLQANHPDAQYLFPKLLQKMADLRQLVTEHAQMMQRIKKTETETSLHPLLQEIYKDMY
Chain of Retinoic acid receptor alpha (Homo sapiens) (P10276 whole entry, looked up, the tested form may be a part): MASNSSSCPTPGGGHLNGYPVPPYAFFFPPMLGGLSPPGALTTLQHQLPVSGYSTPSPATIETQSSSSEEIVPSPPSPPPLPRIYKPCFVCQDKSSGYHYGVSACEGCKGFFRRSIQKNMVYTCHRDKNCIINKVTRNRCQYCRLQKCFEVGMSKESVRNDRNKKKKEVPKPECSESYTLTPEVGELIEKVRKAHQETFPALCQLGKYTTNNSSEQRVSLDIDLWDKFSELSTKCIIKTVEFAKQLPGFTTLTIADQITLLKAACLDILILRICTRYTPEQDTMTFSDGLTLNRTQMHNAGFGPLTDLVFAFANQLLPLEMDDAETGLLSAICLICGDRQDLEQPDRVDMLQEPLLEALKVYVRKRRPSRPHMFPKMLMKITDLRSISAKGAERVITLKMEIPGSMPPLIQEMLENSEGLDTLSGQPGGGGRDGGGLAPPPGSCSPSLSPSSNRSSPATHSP

SMILES: CC1(C)CC(N)CC(C)(CN)C1 (configuration not stated)
- outcome [1]: inactive
- outcome [2]: inactive
- outcome [3]: inactive
- outcome [4]: inactive
- outcome [5]: inactive
- outcome [6]: inactive
- outcome [7]: inactive
- outcome [8]: inactive
- outcome [9]: inactive
- outcome [10]: inactive
- outcome [11]: inactive
- outcome [12]: inactive
- outcome [13]: inactive

SMILES: OCCCO
- outcome [1]: inactive
- outcome [2]: inactive
- outcome [3]: inactive
- outcome [4]: inactive
- outcome [5]: inactive
- outcome [6]: inactive
- outcome [7]: inactive
- outcome [8]: inactive
- outcome [9]: inactive
- outcome [11]: inactive
- outcome [12]: inactive

SMILES: CCCCN(CCO)CCO
- outcome [1]: inactive
- outcome [2]: inactive
- outcome [3]: inactive
- outcome [4]: inactive
- outcome [5]: inactive
- outcome [6]: inactive
- outcome [7]: inactive
- outcome [14]: inactive
- outcome [15]: inactive
- outcome [16]: inactive
- outcome [17]: inactive
- outcome [8]: inactive
- outcome [18]: inactive
- outcome [19]: inactive
- outcome [10]: inactive
- outcome [13]: inactive

SMILES: O=C(C=Cc1ccccc1)OCCCc1ccccc1
- outcome [1]: inactive
- outcome [2]: inactive
- outcome [3]: inactive
- outcome [4]: inactive
- AC50 [5]: 58 µM (active)
- outcome [6]: inactive
- outcome [7]: inactive
- outcome [8]: inactive
- outcome [20]: inactive
- outcome [12]: inactive
- outcome [13]: inactive

SMILES: CCO[Si](CC)(OCC)OCC
- outcome [1]: inactive
- outcome [2]: inactive
- outcome [3]: inactive
- outcome [4]: inactive
- AC50 [5]: 19.8 µM (active)
- outcome [6]: inactive
- outcome [7]: inactive
- outcome [8]: inactive
- outcome [9]: inactive

SMILES: O=C(OCc1ccccc1)c1ccccc1O
- outcome [1]: inactive
- AC50 [2]: 178 µM (active)
- outcome [3]: inactive
- outcome [4]: inactive
- AC50 [5]: 64.4 µM (active)
- outcome [6]: inactive
- AC50 [7]: 145 µM (active)
- outcome [8]: inactive
- outcome [9]: inactive
- AC50 [11]: 62.7 µM (active)
- outcome [13]: inactive

SMILES: CCCc1ccc(O)cc1
- outcome [1]: inactive
- outcome [2]: inactive
- outcome [3]: inactive
- outcome [4]: inactive
- AC50 [5]: 36 µM (active)
- outcome [6]: inactive
- outcome [7]: inactive
- outcome [8]: inactive
- outcome [9]: inactive
- outcome [11]: inactive

SMILES: CCCCCCCCCCCCCCCCCC(=O)OCCCCCCCCCCCCCC(C)C
- outcome [1]: inactive
- outcome [2]: inactive
- outcome [3]: inactive
- outcome [4]: inactive
- outcome [5]: inactive
- outcome [6]: inactive
- outcome [7]: inactive
- outcome [8]: inactive
- outcome [9]: inactive
- outcome [11]: inactive

SMILES: C=C(C)C(=O)OCCC(C)OC(=O)C(=C)C (configuration not stated)
- outcome [1]: inactive
- outcome [2]: inactive
- outcome [3]: inactive
- outcome [4]: inactive
- outcome [5]: inactive
- outcome [6]: inactive
- outcome [7]: inactive
- outcome [8]: inactive
- AC50 [10]: 47 µM (active)
- outcome [11]: inactive

SMILES: CCCc1ccc(N)cc1
- outcome [1]: inactive
- outcome [2]: inactive
- outcome [3]: inactive
- outcome [4]: inactive
- outcome [5]: inactive
- outcome [6]: inactive
- outcome [7]: inactive

SMILES: CCOC(=O)CCCCCCCCC(=O)OCC
- outcome [1]: inactive
- outcome [2]: inactive
- outcome [3]: inactive
- outcome [4]: inactive
- outcome [5]: inactive
- outcome [6]: inactive
- outcome [7]: inactive
- outcome [14]: inactive
- outcome [15]: inactive
- outcome [17]: inactive
- outcome [8]: inactive
- outcome [18]: inactive
- outcome [19]: inactive
- outcome [13]: inactive
